Activity calls are given as the source filed them. The call rests on the fitted dose curve; in most records, active means well fitted curve in the direction sought with a large enough effect in the repeat runs; inconclusive means weak or mixed curves; inactive means flat fitted curve, though single readings scatter.
On the % scale 0 is the no-effect control and ±100 the full control effect.

A short description of this experiment: qHTS assay to test for compound auto fluorescence at 460 nm (blue) in HEK293 cell free culture (AID 720681). As to conditions: cell-free medium, autofluorescence 405/460 nm (blue); series mostly up to 91.3 µM. An outline of the steps:
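Compounds were added to cell-free DMEM with 10% FBS and fluorescence read directly. The blue channel used 405 nm excitation and 460 nm emission, with triamterene as the reference fluorophore.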
As to `NCC(=O)CCC(=O)O`, the call was inactive. For `O=C1OC(=O)C2C3C=CC(C3)C12` (stereo not given), the outcome was inactive. As for `C=C(C)C(=O)OCCOCC`, the result was inactive. Regarding `CC1(c2ccccc2)OC(C(=O)O)=CC1=O` (stereo not given), the compound was classed as inactive.

In the case of `C[N+](C)(C)CCOC(=O)CCC(=O)OCC[N+](C)(C)C`, the result was inactive. As for `CC(=O)c1ccc2c(c1)N(CCCN(C)C)c1ccccc1S2`, the fluorescence, % of fluorescent control was -0.103% [at 18.6 µM] (inactive). Take `CC1=CC=C(C(C)C)CC1`: the compound was called inactive. Still for that read-out and setting: the entry for `CCCCCCCCO[C@@H]1O[C@H](CO)[C@@H](O)[C@H](O)[C@H]1O` is “inactive”; for `CC(C)(O)c1ccc(CNC(=O)c2cccnc2Oc2ccc(F)cc2)cc1` it is “inactive”; for `c1ccc(CNCCNCc2ccccc2)cc1` it is “inactive”. With `COC(C)OC`, the outcome was inactive. Regarding `CC(COCCO)OCCO` (stereo not given), the call was inactive. Regarding `O=S(=O)(Oc1ccc(Cl)cc1)c1ccccc1`, the compound was classed as inactive. On to `COS(=O)(=O)C(F)(F)F`, for which the outcome was inactive. Turning to `CCNc1cc(O)ccc1C`, the result was inactive. With `Nc1cccc([N+](=O)[O-])c1`, the compound was called inactive. Still for that read-out and setting: the entry for `CC/C=C\CCOC(=O)CC` is “inactive”; for `O=C(c1ccc(F)cc1)C1CCN(CCn2c(=S)[nH]c3ccccc3c2=O)CC1` it is “inactive”; for `CC(C)CC(=O)C1C(=O)c2ccccc2C1=O` it is “inactive”. Same read-out and setting: the value for `ClCCOCCOCCCl` was “inactive”; that for `CCCCc1ncc(/C=C(\Cc2cccs2)C(=O)O)n1Cc1ccc(C(=O)O)cc1` was “inactive”; that for `CC(=O)NO` was “inactive”.

As to `COc1cc2nc(N3CCN(C(=O)C4COc5ccccc5O4)CC3)nc(N)c2cc1OC` (stereo not given), the result was inactive.

Turning to `CC1=CCCC(C)(C)C12CCC(C)O2` (stereo not given), the compound was called inactive. Turning to `Nc1ccccc1S(=O)(=O)c1ccccc1`, the compound was classed as inactive.
